Results from publication PMC7862700, “An all-to-all approach to the identification of sequence-specific readers for epigenetic DNA modifications on cytosine”.

Columns and labels:
Test in all cases: DAPPL (digital affinity profiling via proximity ligation, sequencing); 10 mM Tris-HCl pH 7.5, 50 mM NaCl, 1 mM DTT, 4% glycerol, room temperature, 30 min; GST-TFs on glutathione beads, 16-mer random dsDNA library, 0.1% formaldehyde crosslink after washing; high values mean tight binding
FEV = target: T1, FEV (Homo sapiens, UniProt Q99581 1-238); details: protein: recombinant; tags: N-terminal GST; dsDNA, one strand shown
T1 sequence: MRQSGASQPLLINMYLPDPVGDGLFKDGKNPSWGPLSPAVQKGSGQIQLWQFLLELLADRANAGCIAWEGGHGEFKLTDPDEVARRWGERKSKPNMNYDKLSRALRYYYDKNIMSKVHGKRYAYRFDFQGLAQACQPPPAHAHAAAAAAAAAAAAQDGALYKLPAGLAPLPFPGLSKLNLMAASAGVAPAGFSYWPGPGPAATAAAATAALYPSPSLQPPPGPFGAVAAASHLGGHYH
How it was run: (§1)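 GST fusions of human transcription factors were expressed in yeast and captured with glutathione beads. Once given DNA barcodes and pooled alongside a tag-only sample, they were incubated for 30 min at room temperature with 200 nmole of a random double-stranded 16-mer DNA library in Tris/NaCl/DTT/glycerol buffer, then washed, crosslinked (0.1% formaldehyde), proximity-ligated, PCR-amplified and sequenced on an Illumina NextSeq500. The binding signal of each hexamer is its read frequency for a factor divided by its frequency for the tag-only sample.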

ETV5 = ETV5 (Homo sapiens, UniProt P41161 1-510); details: protein: recombinant; tags: N-terminal GST; dsDNA, one strand shown
Chain of ETV5 (P41161 whole entry): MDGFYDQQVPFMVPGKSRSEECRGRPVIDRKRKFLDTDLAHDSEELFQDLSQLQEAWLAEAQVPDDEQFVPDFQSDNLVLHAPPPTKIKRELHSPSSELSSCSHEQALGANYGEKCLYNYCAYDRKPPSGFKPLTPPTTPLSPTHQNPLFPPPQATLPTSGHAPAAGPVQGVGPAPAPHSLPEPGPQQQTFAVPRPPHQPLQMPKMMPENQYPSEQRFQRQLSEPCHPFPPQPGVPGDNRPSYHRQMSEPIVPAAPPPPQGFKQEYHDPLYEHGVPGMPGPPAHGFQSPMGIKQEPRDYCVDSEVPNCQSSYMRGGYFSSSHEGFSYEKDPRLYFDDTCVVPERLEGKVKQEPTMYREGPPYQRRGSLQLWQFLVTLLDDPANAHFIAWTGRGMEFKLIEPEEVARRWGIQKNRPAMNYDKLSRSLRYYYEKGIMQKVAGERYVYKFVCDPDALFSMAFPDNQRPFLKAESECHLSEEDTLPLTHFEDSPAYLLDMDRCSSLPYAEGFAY
How it was run: as §1

HSF1 = HSF1 (Homo sapiens, UniProt Q00613 1-529); details: protein: recombinant; tags: N-terminal GST; chain copies: 3; dsDNA, one strand shown
Chain of HSF1 (Q00613 whole entry): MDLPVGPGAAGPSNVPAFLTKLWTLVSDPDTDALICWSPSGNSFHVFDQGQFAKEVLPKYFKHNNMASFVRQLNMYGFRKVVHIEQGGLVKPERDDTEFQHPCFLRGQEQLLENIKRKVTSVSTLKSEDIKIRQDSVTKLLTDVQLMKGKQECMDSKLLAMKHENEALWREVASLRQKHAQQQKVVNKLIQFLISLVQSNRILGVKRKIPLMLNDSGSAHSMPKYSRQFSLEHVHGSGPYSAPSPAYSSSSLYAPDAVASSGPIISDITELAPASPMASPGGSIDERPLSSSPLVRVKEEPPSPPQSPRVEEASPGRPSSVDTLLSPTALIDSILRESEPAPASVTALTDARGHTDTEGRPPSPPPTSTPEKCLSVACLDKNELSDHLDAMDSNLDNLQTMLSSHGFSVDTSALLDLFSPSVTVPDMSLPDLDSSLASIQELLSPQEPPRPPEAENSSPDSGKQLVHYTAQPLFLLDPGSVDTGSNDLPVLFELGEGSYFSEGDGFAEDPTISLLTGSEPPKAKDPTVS
How it was run: as §1

SPIC = target: T2, SPIC (Homo sapiens, UniProt Q8N5J4 1-248); details: protein: recombinant; tags: N-terminal GST; dsDNA, one strand shown
T2 sequence: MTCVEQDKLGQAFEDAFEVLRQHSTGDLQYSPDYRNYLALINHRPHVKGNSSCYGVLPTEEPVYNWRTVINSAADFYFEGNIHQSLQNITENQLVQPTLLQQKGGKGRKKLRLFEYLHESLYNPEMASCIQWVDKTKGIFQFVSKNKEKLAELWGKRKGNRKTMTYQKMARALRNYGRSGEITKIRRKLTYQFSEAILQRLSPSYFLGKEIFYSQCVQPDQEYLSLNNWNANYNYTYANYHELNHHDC
How it was run: as §1

ELF4 = ELF4 (Homo sapiens, UniProt Q99607 1-663); details: protein: recombinant; tags: N-terminal GST; dsDNA, one strand shown
Chain of ELF4 (Q99607 whole entry): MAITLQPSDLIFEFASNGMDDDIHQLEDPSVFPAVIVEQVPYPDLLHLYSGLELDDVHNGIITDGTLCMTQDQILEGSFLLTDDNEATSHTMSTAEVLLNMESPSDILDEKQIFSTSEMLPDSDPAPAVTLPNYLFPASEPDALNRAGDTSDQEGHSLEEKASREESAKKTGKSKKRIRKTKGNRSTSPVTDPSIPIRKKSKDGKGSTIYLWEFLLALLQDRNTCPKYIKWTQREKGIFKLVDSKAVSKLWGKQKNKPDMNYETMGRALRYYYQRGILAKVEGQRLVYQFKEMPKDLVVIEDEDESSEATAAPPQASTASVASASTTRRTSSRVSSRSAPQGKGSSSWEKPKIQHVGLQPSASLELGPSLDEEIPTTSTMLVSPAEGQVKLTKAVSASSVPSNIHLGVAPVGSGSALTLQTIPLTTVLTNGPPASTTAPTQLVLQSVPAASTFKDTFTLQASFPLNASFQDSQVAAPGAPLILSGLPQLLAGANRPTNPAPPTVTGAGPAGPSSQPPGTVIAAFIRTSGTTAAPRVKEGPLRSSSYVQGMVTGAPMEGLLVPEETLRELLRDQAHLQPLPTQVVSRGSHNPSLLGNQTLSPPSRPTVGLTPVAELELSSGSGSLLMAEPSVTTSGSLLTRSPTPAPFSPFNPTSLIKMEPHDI
How it was run: as §1

ELK4 = target: T3, ELK4 (Homo sapiens, UniProt P28324-2 1-405); details: protein: recombinant; tags: N-terminal GST; dsDNA, one strand shown
T3 sequence: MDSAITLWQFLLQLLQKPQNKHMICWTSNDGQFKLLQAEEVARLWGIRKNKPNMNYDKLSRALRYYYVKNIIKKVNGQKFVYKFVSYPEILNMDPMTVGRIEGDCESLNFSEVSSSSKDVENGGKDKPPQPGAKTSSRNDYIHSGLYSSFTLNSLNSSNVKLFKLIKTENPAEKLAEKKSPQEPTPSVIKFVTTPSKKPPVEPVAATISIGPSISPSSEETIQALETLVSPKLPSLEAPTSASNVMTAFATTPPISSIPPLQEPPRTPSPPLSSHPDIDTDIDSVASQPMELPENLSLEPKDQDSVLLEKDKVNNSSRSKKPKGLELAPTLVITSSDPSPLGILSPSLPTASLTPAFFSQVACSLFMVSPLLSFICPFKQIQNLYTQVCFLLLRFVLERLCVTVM
How it was run: as §1

ETV2 = target: T4, ETV2 (Homo sapiens, UniProt O00321 1-342); details: protein: recombinant; tags: N-terminal GST; dsDNA, one strand shown
T4 sequence: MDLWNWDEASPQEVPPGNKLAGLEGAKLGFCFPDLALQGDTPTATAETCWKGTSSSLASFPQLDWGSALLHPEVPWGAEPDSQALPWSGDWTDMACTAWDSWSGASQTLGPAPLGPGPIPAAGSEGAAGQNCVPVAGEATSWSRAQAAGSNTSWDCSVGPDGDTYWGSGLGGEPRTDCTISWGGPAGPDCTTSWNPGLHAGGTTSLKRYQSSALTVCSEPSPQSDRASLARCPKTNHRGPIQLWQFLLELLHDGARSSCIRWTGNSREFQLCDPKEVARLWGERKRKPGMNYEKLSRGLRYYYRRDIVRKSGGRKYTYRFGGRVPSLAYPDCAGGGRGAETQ
How it was run: as §1

ELF3 = target: T5, ELF3 (Homo sapiens, UniProt P78545 1-371); details: protein: recombinant; tags: N-terminal GST; dsDNA, one strand shown
T5 sequence: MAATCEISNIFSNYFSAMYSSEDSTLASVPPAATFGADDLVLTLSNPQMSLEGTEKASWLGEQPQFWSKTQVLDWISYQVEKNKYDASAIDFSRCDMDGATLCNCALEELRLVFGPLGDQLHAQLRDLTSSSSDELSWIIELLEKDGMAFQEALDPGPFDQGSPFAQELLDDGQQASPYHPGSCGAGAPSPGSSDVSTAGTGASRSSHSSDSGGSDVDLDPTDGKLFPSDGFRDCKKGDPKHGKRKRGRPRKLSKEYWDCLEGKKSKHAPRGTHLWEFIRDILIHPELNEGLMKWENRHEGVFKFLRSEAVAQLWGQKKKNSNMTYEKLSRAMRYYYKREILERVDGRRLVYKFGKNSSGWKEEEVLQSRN
How it was run: as §1

CRX = CRX (Homo sapiens, UniProt O43186 1-299); details: protein: recombinant; tags: N-terminal GST; dsDNA, one strand shown
Chain of CRX (O43186 whole entry): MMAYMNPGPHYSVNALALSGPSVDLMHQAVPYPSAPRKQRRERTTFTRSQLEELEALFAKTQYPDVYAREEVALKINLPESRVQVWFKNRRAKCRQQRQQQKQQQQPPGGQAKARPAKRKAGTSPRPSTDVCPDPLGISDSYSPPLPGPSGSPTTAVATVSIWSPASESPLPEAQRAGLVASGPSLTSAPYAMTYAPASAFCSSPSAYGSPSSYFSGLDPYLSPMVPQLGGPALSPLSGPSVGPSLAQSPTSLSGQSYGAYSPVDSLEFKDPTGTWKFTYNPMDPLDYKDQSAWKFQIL
How it was run: as §1

ETV1 = ETV1 (Homo sapiens, UniProt P50549 1-477); details: protein: recombinant; tags: N-terminal GST; dsDNA, one strand shown
Chain of ETV1 (P50549 whole entry): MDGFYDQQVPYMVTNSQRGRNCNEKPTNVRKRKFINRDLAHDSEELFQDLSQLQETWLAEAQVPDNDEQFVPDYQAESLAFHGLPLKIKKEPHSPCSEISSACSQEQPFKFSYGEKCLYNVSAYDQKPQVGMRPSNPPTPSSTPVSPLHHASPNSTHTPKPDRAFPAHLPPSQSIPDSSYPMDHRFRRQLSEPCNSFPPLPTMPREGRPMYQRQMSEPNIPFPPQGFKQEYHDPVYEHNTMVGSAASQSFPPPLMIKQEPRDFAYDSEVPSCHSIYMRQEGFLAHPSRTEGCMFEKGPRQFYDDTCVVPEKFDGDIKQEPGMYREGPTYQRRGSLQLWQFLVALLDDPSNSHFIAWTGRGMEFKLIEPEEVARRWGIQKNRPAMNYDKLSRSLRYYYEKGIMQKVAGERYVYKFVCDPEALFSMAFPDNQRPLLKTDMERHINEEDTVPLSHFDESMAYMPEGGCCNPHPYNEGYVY
How it was run: as §1

Sequence | binding signal (FEV) | binding signal (ETV5) | binding signal (HSF1) | binding signal (SPIC) | binding signal (ELF4) | binding signal (ELK4) | binding signal (ETV2) | binding signal (ELF3) | binding signal (CRX) | binding signal (ETV1)
GTTCTA | 1.26 fold enrichment (6-mer frequency, TF over GST control) | 1.18 fold enrichment (6-mer frequency, TF over GST control) | 2.94 fold enrichment (6-mer frequency, TF over GST control) | 1.37 fold enrichment (6-mer frequency, TF over GST control) | 1.31 fold enrichment (6-mer frequency, TF over GST control) | 1.2 fold enrichment (6-mer frequency, TF over GST control) | 1.17 fold enrichment (6-mer frequency, TF over GST control) | 1.27 fold enrichment (6-mer frequency, TF over GST control) | 1.59 fold enrichment (6-mer frequency, TF over GST control) | 1.11 fold enrichment (6-mer frequency, TF over GST control)
TTCCAC | 1.37 fold enrichment (6-mer frequency, TF over GST control) | 1.41 fold enrichment (6-mer frequency, TF over GST control) | 1.83 fold enrichment (6-mer frequency, TF over GST control) | 1.57 fold enrichment (6-mer frequency, TF over GST control) | 1.42 fold enrichment (6-mer frequency, TF over GST control) | 1.39 fold enrichment (6-mer frequency, TF over GST control) | 1.42 fold enrichment (6-mer frequency, TF over GST control) | 1.38 fold enrichment (6-mer frequency, TF over GST control) | 1.26 fold enrichment (6-mer frequency, TF over GST control) | 1.38 fold enrichment (6-mer frequency, TF over GST control)
AACTAA | 1.35 fold enrichment (6-mer frequency, TF over GST control) | 1.39 fold enrichment (6-mer frequency, TF over GST control) | 1.44 fold enrichment (6-mer frequency, TF over GST control) | 1.3 fold enrichment (6-mer frequency, TF over GST control) | 1.45 fold enrichment (6-mer frequency, TF over GST control) | 1.3 fold enrichment (6-mer frequency, TF over GST control) | 1.24 fold enrichment (6-mer frequency, TF over GST control) | 1.3 fold enrichment (6-mer frequency, TF over GST control) | 1.84 fold enrichment (6-mer frequency, TF over GST control) | 1.39 fold enrichment (6-mer frequency, TF over GST control)
TAAACT | 1.11 fold enrichment (6-mer frequency, TF over GST control) | 1.23 fold enrichment (6-mer frequency, TF over GST control) | 1.3 fold enrichment (6-mer frequency, TF over GST control) | 1.12 fold enrichment (6-mer frequency, TF over GST control) | 1.23 fold enrichment (6-mer frequency, TF over GST control) | 1.11 fold enrichment (6-mer frequency, TF over GST control) | 1.27 fold enrichment (6-mer frequency, TF over GST control) | 1.04 fold enrichment (6-mer frequency, TF over GST control) | 1.72 fold enrichment (6-mer frequency, TF over GST control) | 1.2 fold enrichment (6-mer frequency, TF over GST control)
TAATTC | 1.36 fold enrichment (6-mer frequency, TF over GST control) | 1.44 fold enrichment (6-mer frequency, TF over GST control) | 2.33 fold enrichment (6-mer frequency, TF over GST control) | 1.44 fold enrichment (6-mer frequency, TF over GST control) | 1.48 fold enrichment (6-mer frequency, TF over GST control) | 1.3 fold enrichment (6-mer frequency, TF over GST control) | 1.51 fold enrichment (6-mer frequency, TF over GST control) | 1.29 fold enrichment (6-mer frequency, TF over GST control) | 3.05 fold enrichment (6-mer frequency, TF over GST control) | 1.4 fold enrichment (6-mer frequency, TF over GST control)
TACCCT | 1.29 fold enrichment (6-mer frequency, TF over GST control) | 1.28 fold enrichment (6-mer frequency, TF over GST control) | 1.28 fold enrichment (6-mer frequency, TF over GST control) | 1.38 fold enrichment (6-mer frequency, TF over GST control) | 1.44 fold enrichment (6-mer frequency, TF over GST control) | 1.47 fold enrichment (6-mer frequency, TF over GST control) | 1.35 fold enrichment (6-mer frequency, TF over GST control) | 1.2 fold enrichment (6-mer frequency, TF over GST control) | 1.45 fold enrichment (6-mer frequency, TF over GST control) | 1.35 fold enrichment (6-mer frequency, TF over GST control)
TACCAA | 1.14 fold enrichment (6-mer frequency, TF over GST control) | 1.13 fold enrichment (6-mer frequency, TF over GST control) | 1.14 fold enrichment (6-mer frequency, TF over GST control) | 1.01 fold enrichment (6-mer frequency, TF over GST control) | 1.2 fold enrichment (6-mer frequency, TF over GST control) | 1.23 fold enrichment (6-mer frequency, TF over GST control) | 1.09 fold enrichment (6-mer frequency, TF over GST control) | 1.05 fold enrichment (6-mer frequency, TF over GST control) | 1.25 fold enrichment (6-mer frequency, TF over GST control) | 1.11 fold enrichment (6-mer frequency, TF over GST control)
